Laboratory results reported in PubChem BioAssay (NCATS).
Inconclusive results are not listed. Active and inactive are the calls of the source. Unless noted, calls follow the shape of the dose curve; as a rule, active = well fitted curve in the direction sought with a large enough effect; inconclusive = small, poorly fitted or top-dose-only effect, or another doubt; inactive = no such curve, though single readings can be large; an effect the other way counts as inactive or inconclusive.

Legend:
[1] = Confirmation and Secondary Assay for Modulators of Hemoglobin Beta Chain Splicing at IVS2 654 locus (AID 910);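 also: HeLa cells stably carrying EGFP split by mutant beta-globin IVS2-654 intron; % of control where 0% means no effect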
Summary of the method: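 HeLa cells stably expressing EGFP interrupted by β-globin IVS2-654 intron, seeded overnight in Opti-MEM/2% FCS, then treated 2 days at 37 °C. Restored splicing read as total peak GFP intensity per well by laser scanning cytometry (488 nm excitation, 500–520 nm emission); 500 nM antisense PNA as control.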

[2] = Counterscreen for APE1 Inhibitors: Fluorescent Dye Displacement Validation Assay (AID 1707);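 also: plate controls were ThO with dsDNA and no compound for no effect and ThO without dsDNA for full effect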
Summary of the method: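 Assay buffer: Tris-HCl pH7.5 with 50mM NaCl, 2 mM MgCl2, 0.01% Tween-20. Dye 250 nM, duplex 50 nM final. Readout: decrease in ThO endpoint fluorescence, 480 nm excitation, 540 nm emission.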

[3] = qHTS for differential inhibitors of proliferation of Plasmodium falciparum line 3D7 (AID 1876); also: potency is read from the fitted curve at half-maximal effect
[4] = qHTS for differential inhibitors of proliferation of Plasmodium falciparum line Dd2 (AID 1882); details: Potency: Plasmodium falciparum Dd2 proliferation inhibition; also: nearly all actives have a fitted effect of over 65% in size; also: potency is read from the fitted curve at half-maximal effect
Summary of the method: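 SYBR Green I DNA fluorescence read-out, ex 485/em 535 nm. Signals were normalized to 0.29 uM artemisinin and DMSO wells, then corrected using vehicle-only plates flanking each stack. Parasite growth ran 72 h in erythrocytes before lysis.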

[5] = qHTS for differential inhibitors of proliferation of Plasmodium falciparum line W2 (AID 1883); details: Potency: Plasmodium falciparum W2 proliferation inhibition;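 also: parasites grown with compound for 72 h before lysis and staining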; also: potency is read from the fitted curve at half-maximal effect
[6] = qHTS for differential inhibitors of proliferation of Plasmodium falciparum line HB3 (AID 1886); details: Potency: Plasmodium falciparum HB3 proliferation inhibition;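 also: parasites grown with compound for 72 h before SYBR Green readout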; also: potency is read from the fitted curve at half-maximal effect
[7] = molecular target: ATP-dependent DNA helicase Q1 (Homo sapiens) (UniProt P46063); test: qHTS Validation Assay for Inhibitors of RecQ-Like Dna Helicase 1 (RECQ1) (AID 2353);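 also: plate controls were DMSO vehicle for no effect and enzyme-free control for full effect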
Chain of ATP-dependent DNA helicase Q1 (Homo sapiens) (P46063 whole entry, looked up): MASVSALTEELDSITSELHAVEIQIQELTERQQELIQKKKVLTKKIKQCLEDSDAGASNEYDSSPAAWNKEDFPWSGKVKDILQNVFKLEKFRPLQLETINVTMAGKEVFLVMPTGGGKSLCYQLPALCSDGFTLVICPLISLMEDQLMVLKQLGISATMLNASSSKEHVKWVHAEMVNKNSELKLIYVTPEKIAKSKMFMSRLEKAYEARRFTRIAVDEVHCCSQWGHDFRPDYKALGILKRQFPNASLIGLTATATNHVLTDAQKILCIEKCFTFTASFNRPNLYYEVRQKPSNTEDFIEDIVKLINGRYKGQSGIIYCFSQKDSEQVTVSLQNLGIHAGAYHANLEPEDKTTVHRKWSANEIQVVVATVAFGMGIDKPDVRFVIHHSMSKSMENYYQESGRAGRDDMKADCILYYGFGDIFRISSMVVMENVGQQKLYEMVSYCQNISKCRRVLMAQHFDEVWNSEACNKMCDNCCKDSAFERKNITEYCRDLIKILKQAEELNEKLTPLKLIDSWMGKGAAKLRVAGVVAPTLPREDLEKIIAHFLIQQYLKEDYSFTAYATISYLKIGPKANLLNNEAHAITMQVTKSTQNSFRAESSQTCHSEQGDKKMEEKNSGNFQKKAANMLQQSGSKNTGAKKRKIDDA
Summary of the method: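 50 nM RECQ1T1 preincubated 15 min with compound in Tris pH 8.0 buffer with MgCl2, DTT, Tween-20 and 2.5 ug/ml poly(dI-dC); started with 200 nM TAMRA/BHQ-2 forked duplex and 2 mM ATP. Unwinding read as fluorescence (525/598 nm), two reads 2 h apart.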

[8] = Quantitative high throughput screen for delayed death inhibitors of the malarial parasite plastid, 96 hour incubation (AID 488745); also: nearly all actives have a fitted effect of over 70% in size; also: potency is read from the fitted curve at half-maximal effect
Summary of the method: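 P. falciparum carrying an integrated firefly luciferase reporter, grown in erythrocytes (2% hematocrit, 0.1% parasitemia final) in RPMI 1640/0.5% Albumax, was exposed to compound for 96 h (two generations) at 37 C, 5% CO2. Luminescence decrease indicated growth inhibition.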

[9] = Quantitative high throughput screen for delayed death inhibitors of the malarial parasite plastid, 48 hour incubation (AID 488752); also: nearly all actives have a fitted effect of over 65% in size; also: potency is read from the fitted curve at half-maximal effect
Summary of the method: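 Erythrocytes infected with P. falciparum carrying an integrated firefly luciferase reporter (2% hematocrit, 0.1% parasitemia final) were exposed to compounds in RPMI 1640/0.5% Albumax for 48 h at 37 C, 5% CO2. Growth inhibition was scored as reduced luminescence.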

[10] = molecular target: M-phase phosphoprotein 8 (Homo sapiens) (UniProt Q99549); test: qHTS Validation Assay for Inhibitors for MPP8 Chromodomain Interactions with Methylated Histone Tails (AID 488949); also: nearly all actives have a fitted effect of over 55% in size; also: potency is read from the fitted curve at half-maximal effect
Chain of M-phase phosphoprotein 8 (Homo sapiens) (Q99549 whole entry, looked up): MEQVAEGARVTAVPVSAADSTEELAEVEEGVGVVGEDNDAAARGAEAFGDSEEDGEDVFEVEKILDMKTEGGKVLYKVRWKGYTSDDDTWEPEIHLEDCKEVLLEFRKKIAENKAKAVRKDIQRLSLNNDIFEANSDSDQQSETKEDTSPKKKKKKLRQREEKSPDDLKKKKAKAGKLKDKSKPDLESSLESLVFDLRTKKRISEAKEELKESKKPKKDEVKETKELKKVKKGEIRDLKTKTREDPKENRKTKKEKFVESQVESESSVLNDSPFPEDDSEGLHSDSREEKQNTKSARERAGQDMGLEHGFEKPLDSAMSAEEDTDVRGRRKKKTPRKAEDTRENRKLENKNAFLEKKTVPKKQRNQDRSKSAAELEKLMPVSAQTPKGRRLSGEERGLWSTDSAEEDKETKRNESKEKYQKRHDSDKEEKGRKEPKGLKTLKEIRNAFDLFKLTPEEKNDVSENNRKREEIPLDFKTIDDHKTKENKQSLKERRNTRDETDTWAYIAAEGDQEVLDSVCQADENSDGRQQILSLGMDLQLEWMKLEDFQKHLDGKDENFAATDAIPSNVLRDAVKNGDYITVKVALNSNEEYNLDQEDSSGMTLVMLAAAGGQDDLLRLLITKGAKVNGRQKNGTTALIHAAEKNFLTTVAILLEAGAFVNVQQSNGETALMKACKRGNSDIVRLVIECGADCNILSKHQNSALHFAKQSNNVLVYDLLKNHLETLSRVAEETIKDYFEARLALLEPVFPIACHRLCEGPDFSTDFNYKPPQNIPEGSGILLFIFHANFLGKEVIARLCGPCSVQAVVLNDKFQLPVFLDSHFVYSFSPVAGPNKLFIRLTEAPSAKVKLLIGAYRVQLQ
Summary of the method: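 AlphaScreen read-out: streptavidin donor and nickel chelate acceptor beads (final 10 ug/mL), 30 min in the dark at RT. Complex of 50 nM MPP8 and 50 nM b-H3(1-18)K9me3 peptide had been exposed to compounds for 30 min beforehand.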

[11] = molecular target: Transient receptor potential cation channel subfamily V member 1 (Homo sapiens) (UniProt Q8NER1); test: HTS Assay for Compounds that Act as Enhancers of the Vanilloid Receptor 1 (AID 488979); also: 0% is about no effect
Chain of Transient receptor potential cation channel subfamily V member 1 (Homo sapiens) (Q8NER1 whole entry, looked up): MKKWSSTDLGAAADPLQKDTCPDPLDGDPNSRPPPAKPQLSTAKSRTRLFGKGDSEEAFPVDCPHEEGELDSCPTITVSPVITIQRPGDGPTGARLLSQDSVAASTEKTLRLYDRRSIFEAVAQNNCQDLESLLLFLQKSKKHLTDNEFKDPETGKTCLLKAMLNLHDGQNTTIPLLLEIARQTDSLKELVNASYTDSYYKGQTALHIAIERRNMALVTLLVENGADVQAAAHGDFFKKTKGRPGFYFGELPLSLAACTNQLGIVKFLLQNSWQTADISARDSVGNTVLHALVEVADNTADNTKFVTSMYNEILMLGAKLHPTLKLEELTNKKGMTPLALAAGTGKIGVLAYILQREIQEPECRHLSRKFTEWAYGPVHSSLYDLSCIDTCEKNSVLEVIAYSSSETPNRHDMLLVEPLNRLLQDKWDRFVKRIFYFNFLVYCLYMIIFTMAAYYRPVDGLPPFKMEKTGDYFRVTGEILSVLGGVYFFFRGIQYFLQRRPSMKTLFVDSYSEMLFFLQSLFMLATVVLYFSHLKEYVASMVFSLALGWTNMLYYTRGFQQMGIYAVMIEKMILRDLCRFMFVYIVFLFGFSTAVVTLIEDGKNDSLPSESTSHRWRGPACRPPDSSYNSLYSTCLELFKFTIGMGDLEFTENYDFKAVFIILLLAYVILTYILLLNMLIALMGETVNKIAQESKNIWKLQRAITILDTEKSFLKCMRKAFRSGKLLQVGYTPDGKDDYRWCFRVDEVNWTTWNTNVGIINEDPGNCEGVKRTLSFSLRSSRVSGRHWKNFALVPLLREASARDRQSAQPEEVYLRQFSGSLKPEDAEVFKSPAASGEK
Summary of the method: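 TRPV1 cells loaded with Fluo-8 calcium dye; compound added and Ca2+ signal (ex 480/em 520 nm) followed 3 min, then capsaicin at EC20 added and read 2 more min to detect enhancement.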

[12] = molecular target: Thyrotropin receptor (Homo sapiens) (UniProt P16473); test: qHTS Assay for Antagonists of the Thyroid Stimulating Hormone Receptor (AID 488980); also: series mostly up to about 58 µM; 0% is about no effect
Summary of the method: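 TSHR-HEK293 cells; 70 uM RO 20-1724 PDE inhibitor; compound + EC80 TSH (4 nM final); anti-cAMP cryptate antibody/cAMP-d2 in lysis buffer, 30 min RT; HTRF 665/620 nm read.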

[13] = molecular target: Galactokinase (Homo sapiens) (UniProt P51570); test: qHTS Validation Assay for Inhibitors of Human Galactokinase (GALK) (AID 493189); also: 0% is about no effect
Chain of Galactokinase (Homo sapiens) (P51570 whole entry, looked up): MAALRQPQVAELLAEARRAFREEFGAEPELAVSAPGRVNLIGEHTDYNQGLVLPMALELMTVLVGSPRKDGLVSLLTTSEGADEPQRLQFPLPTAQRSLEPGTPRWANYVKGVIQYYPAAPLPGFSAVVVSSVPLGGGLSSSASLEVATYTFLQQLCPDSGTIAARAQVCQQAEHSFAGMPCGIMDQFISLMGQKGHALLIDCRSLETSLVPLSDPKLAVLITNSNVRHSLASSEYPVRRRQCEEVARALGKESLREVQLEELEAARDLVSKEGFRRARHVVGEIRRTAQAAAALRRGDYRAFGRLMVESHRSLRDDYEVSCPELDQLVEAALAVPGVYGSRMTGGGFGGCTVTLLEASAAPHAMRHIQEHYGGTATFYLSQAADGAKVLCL
Summary of the method: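 Luminescence from leftover ATP (Kinase-Glo Plus, 10 min) served as read-out after a 1 h room-temperature reaction of 5 nM GALK, 100 uM galactose and 35 uM ATP at pH8.0.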

[14] = molecular target: Voltage-gated inwardly rectifying potassium channel KCNH2 (Homo sapiens) (UniProt Q12809); test: qHTS Assay for Small Molecule Inhibitors of the Human hERG Channel Activity (AID 588834);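 also: top concentration of the series differs between compounds; % is scaled to controls: 0 for no effect and ±100 for the full control effect; lower thallium flux fluorescence means stronger hERG block; nearly all actives have a fitted effect of over 50% in size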
Chain of Voltage-gated inwardly rectifying potassium channel KCNH2 (Homo sapiens) (Q12809 whole entry, looked up): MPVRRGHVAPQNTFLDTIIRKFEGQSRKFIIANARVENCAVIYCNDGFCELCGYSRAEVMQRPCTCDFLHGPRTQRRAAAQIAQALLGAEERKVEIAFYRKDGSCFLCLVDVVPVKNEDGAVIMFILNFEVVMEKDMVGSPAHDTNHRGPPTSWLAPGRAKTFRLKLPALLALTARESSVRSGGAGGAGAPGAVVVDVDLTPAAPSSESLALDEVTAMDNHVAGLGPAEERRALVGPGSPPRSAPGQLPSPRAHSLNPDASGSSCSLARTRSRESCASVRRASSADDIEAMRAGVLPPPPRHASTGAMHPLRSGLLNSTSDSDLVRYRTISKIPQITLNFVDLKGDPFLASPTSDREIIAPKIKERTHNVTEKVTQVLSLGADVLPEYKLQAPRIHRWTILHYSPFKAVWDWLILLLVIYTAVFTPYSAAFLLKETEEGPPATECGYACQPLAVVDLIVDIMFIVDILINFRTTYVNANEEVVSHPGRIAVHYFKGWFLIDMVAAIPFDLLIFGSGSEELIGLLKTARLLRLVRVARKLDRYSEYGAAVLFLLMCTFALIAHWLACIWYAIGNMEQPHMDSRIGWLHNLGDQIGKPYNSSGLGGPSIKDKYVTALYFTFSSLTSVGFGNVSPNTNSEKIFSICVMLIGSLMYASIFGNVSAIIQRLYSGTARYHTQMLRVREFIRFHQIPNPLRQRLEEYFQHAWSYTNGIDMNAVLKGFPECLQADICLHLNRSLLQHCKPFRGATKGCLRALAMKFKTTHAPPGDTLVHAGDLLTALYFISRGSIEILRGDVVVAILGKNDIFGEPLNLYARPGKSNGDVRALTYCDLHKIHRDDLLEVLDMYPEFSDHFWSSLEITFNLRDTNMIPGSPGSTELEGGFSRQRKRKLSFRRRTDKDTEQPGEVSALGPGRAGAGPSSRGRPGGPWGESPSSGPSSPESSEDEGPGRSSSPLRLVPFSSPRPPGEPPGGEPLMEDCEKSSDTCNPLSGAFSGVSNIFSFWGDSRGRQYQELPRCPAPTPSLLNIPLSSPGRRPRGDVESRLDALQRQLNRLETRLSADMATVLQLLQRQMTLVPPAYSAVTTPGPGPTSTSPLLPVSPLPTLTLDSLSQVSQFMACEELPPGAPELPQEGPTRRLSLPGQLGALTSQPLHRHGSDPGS
Summary of the method: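 Concentration-response qHTS measuring drop in thallium-sensitive dye signal. U2OS cells carrying BacMam hERG; compound exposure ~10 min, then stimulation buffer and 2 min read at 1 sec intervals.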

[15] = molecular target: DNA repair nuclease/redox regulator APEX1 (Homo sapiens) (UniProt P27695); test: qHTS Validation Assay for Inhibitors of the Human Apurinic/apyrimidinic Endonuclease 1 (APE1) (AID 1705;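 also: TAMRA fluorescence gain over two minutes as APE1 cuts a quenched THF abasic duplex; series mostly up to about 57 µM; % is scaled to controls: 0 for no effect and ±100 for the full control effect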)
Chain of DNA repair nuclease/redox regulator APEX1 (Homo sapiens) (P27695 whole entry, looked up): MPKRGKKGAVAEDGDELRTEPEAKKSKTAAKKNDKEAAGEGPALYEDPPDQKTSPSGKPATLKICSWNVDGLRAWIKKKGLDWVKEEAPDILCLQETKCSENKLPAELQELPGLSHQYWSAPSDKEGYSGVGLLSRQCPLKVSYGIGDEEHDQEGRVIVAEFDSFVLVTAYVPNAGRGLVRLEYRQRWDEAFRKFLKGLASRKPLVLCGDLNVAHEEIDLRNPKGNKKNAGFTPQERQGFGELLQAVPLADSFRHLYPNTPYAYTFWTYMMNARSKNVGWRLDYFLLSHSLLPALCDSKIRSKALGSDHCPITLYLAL
Summary of the method: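 Read-out: TAMRA fluorescence (525 nm ex, 598 nm em) from cleavage of a quenched THF abasic-site duplex, 50 nM final; activity taken as intensity change between third and first of three reads 60 s apart.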

[16] = molecular target: Ferritin light chain (Equus caballus) (UniProt P02791); test: qHTS Validation Assay for Identification of Novel General Anesthetics (AID 2323); also: series mostly up to about 77 µM; % is scaled to controls: 0 for no effect and ±100 for the full control effect
Chain of Ferritin light chain (Equus caballus) (P02791 2-175 limits assumed): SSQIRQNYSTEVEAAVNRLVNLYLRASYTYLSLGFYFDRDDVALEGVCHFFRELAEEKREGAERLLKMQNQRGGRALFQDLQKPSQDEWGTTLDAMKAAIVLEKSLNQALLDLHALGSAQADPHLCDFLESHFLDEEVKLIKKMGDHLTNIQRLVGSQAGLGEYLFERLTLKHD
Summary of the method: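 10 uM horse-spleen apoferritin + 1-AMA (50% saturated, PBS); cpd pin-transferred, 10 min RT. Ex 380/Em 535 nm endpoint. Activity normalized between free 1-AMA and 1-AMA/apoferritin; 4-parameter Hill fit of concentration-response.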

[17] = Validation screen for small molecules that induce DNA re-replication in MCF 10A normal breast cells (AID 463097); also: 0% is about no effect; nearly all actives have a fitted effect of over 60% in size
Summary of the method: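 250 MCF 10A cells/well; compound pin-transferred; 48 hr, 37 C, 5% CO2; Hoechst 40 min; imaged 405/500-530 nm. Hits = more high-intensity nuclei.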

[18] = qHTS Assay for Identification of Small Molecule Agonists for Hypoxia Response Element Signaling Pathway (AID 914; active = well fitted activation curve with a large enough effect in the signal ratio, with a control signal flat, not every such curve was filed as active; the % refers to the signal ratio; also: potency is read from the fitted curve at half-maximal effect; as to activation: % of control where 0% means no effect); details: ME-180 HRE-bla reporter, beta-lactamase ratio, CoCl2, 17 h; activation: hits give high values
Summary of the method: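 ME-180 cells carrying an HRE-driven beta-lactamase reporter were treated with compounds in a titration series plus an EC50 level of CoCl2 for 17 h at 37 degrees Celsius; CCF4 readout as the 460nm/530nm ratio gave AC50 values.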

[19] = molecular target: Cytochrome P450 2C19 (Homo sapiens) (UniProt P33261); test: qHTS Assay for Inhibitors and Substrates of Cytochrome P450 2C19 (AID 899); also: nearly all actives have a fitted effect of over 60% in size; also: potency is read from the fitted curve at half-maximal effect
Chain of Cytochrome P450 2C19 (Homo sapiens) (P33261 whole entry, looked up): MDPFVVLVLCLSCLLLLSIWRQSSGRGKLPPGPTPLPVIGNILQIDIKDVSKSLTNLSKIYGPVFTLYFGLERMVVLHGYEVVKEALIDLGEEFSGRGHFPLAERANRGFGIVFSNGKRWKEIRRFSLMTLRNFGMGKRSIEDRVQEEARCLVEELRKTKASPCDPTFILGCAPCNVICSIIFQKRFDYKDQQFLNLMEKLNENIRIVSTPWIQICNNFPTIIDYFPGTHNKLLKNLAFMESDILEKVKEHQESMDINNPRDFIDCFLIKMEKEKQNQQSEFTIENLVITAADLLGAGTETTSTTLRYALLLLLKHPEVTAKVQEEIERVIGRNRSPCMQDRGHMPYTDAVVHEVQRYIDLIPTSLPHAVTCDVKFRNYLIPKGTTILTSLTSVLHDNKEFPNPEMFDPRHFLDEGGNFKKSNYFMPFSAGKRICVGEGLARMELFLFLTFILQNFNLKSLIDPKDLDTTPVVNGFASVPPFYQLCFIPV
Summary of the method: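 Signal comes from luciferase acting on luciferin released by CYP2C19-mediated hydroxylation of Luciferin-H EGE, 10uM (KM). Assay mix: 5nM enzyme, 50mM KPO4; 60 min at 37C with NADPH regeneration. Data normalized against 57uM ketoconazole.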

C[n+]1cccc(C(=O)[O-])c1
inactive: Potency [1]

COc1cc(O)c(C(=O)/C=C/c2ccc(OC)c(O)c2)c(OC)c1
inactive: Potency [1]

C[C@@H](Oc1ccc(Oc2cnc3ccc(Cl)cc3n2)cc1)C(=O)O
inactive: outcome [2] | Potency [3] | Potency [4] | Potency [5] | Potency [6] | outcome [7] | Potency [8] | Potency [9] | Potency [10] | outcome [11] | outcome [12] | outcome [13] | Potency [14]

COC(=O)CC1C2(C)CC34OC5(C)O[C@@]6(C7/C(=C(/OC)C(C)C)C(=O)OC(c8ccoc8)[C@@]7(C)C(OC(=O)C(C)C)C(OC)[C@]6(O5)[C@@]13C)C(OC)[C@]4(OC)C2OC(C)=O (some centres not stated)
inactive: Potency [1]

O=C1C=CC2=C3c4cc(O)c(O)cc4CC3(O)COC2=C1O (configuration not stated)
inactive: Potency [1]

CC#C[C@]1(O)CC[C@H]2C3CCC4=CC(=O)CCC4=C3[C@@H](c3ccc(N(C)C)cc3)C[C@@]21C (some centres not stated)
active: Potency [3] 10 µM | Potency [5] 5.01 µM | Potency [6] 12.6 µM | Potency [8] 11.7 µM | Potency [10] 15.8 µM
inactive: outcome [15] | outcome [2] | outcome [7] | outcome [11] | outcome [12] | outcome [13]

CNC(=O)[C@H]1O[C@@H](n2cnc3c(N)ncnc32)[C@H](O)[C@H]1O
inactive: outcome [15] | outcome [2] | Potency [3] | Potency [4] | Potency [5] | Potency [6] | outcome [16] | outcome [7] | outcome [17] | Potency [8] | Potency [9] | Potency [10] | outcome [11] | outcome [12] | outcome [13] | Potency [14]

CC(C)=CCC/C(C)=C/CC/C(C)=C/CC/C(C)=C/CC/C(C)=C/CC/C(C)=C/CC/C(C)=C/CC/C(C)=C/CC/C(C)=C/CO
inactive: Potency [1]

COc1ccc2c(c1OC)C(=O)OC2C1c2c(cc3c(c2OC)OCO3)CCN1C (configuration not stated)
inactive: outcome [15] | outcome [2] | Potency [4] | outcome [16] | outcome [7] | outcome [17] | Potency [10] | outcome [11] | outcome [12] | outcome [13] | Potency [14]
active: Potency [3] 12.6 µM | Potency [5] 14.1 µM

CCCC1O[C@@H]2C[C@H]3[C@@H]4CCC5=CC(=O)C=C[C@]5(C)C4[C@@H](O)C[C@]3(C)[C@]2(C(=O)CO)O1 (some centres not stated)
active: Potency [3] 2.51 µM | Potency [4] 5.01 µM | Potency [5] 2.51 µM | Potency [6] 5.01 µM | Potency [8] 2.94 µM | Potency [9] 10.4 µM
inactive: outcome [15] | outcome [2] | outcome [16] | outcome [7] | outcome [17] | Potency [10] | outcome [11] | outcome [13] | Potency [14]

Cc1cccc2c3c(ccc12)C1=C(C(=O)C3=O)C(C)CO1 (configuration not stated)
inactive: Potency [1]

CN(C)CCCO[C@H]1C([C@H](O)CO)O[C@@H]2OC(C)(C)O[C@@H]21 (some centres not stated)
inactive: outcome [15] | outcome [2] | Potency [3] | Potency [4] | Potency [5] | Potency [6] | outcome [16] | outcome [7] | outcome [17] | Potency [8] | Potency [9] | Potency [10] | outcome [11] | outcome [13] | Potency [14]

CN1CCN(c2ncncc2-c2ccccc2Cl)CC1
inactive: activation [18] 4.87%

CN1CCN(c2ncncc2-c2ccoc2)CC1
inactive: Potency [19]

O=c1c(-c2ccc(F)cc2)nc2cnc(N3CCNCC3)nc2n1Cc1cccs1
active: Potency [18] 2.51 µM

COCCn1c(=O)c(-c2cccs2)nc2cnc(N3CCN(C)CC3)nc21
active: Potency [18] 2.51 µM

COc1ccc(-n2c(=O)c(-c3cn(C)c4ccccc34)nc3cnc(N4CCNCC4)nc32)cc1
active: Potency [18] 3.16 µM

CN1CCN(c2ncc3nc(-c4cc(F)cc(F)c4)c(=O)n(CCC#N)c3n2)CC1
active: Potency [18] 3.16 µM

COc1cccc(Cn2c(=O)c(-c3ccccc3)nc3cnc(N4CCN(C)CC4)nc32)c1
active: Potency [18] 3.16 µM

Cc1noc(C)c1-c1cncnc1N1CCN(C)CC1
inactive: Potency [19]

COc1ccccc1CNc1ncnc2ccc(-c3ccccc3OC)cc12
active: Potency [19] 3.16 µM

COc1ccccc1-c1ccc2ncnc(NC3CC3)c2c1
inactive: activation [18] 27.8%

CN1CCN(c2ncc3ncc(=O)n(Cc4ccc(F)cc4)c3n2)CC1
inactive: activation [18] -5.68%

COc1ccccc1-c1ccc2ncnc(NCc3ccccc3)c2c1
active: Potency [19] 3.98 µM

COc1ccc(CNc2ncnc3ccc(-c4ccoc4)cc23)c(OC)c1
active: Potency [19] 7.94 µM
